Measured values from the supplement of paper PMC3334620.
In all, about 33,000 sequences were measured (“E-score (-0.5 to 0.5)”: median about -8e-05, highest 2% from about 0.23 on). The sample as a whole holds a higher share of the highest values than the screen did.

These sequences were tested against T1, Nrg2 (UniProt P38082) (assay: PBM E-score (8-mer binding enrichment) (E-score (-0.5 to 0.5)); higher = stronger / more preferred TF binding). Settings: protein concentration: 100 nM; construct: GST-full length.
T1 sequence: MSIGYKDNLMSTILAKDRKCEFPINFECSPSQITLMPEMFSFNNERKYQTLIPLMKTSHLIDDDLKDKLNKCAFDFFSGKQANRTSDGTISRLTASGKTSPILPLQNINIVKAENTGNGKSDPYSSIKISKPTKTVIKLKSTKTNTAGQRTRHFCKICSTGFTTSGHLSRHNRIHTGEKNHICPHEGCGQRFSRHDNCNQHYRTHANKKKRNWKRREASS
Procedure, shortened: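 Full-length yeast transcription factors or their DNA-binding domains, GST-tagged and expressed with PURExpress, were applied at about 100-200 nM to universal all-10-mer Agilent arrays. These arrays had been made double-stranded by primer extension on fresh or once-stripped slides. Detection used fluorescent anti-GST, normalisation used masliner, and E-scores for ungapped eight-base words pooled with reverse complements came from the Universal PBM Analysis Suite.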

| Sequence | PBM E-score |
| --- | --- |
| AATATAAA | 0.233 |
| GCAATACC | 0.176 |
| GTGGTCCA | 0.0422 |
| AGCGAACA | 0.0707 |
| GTATTATA | 0.254 |
| ATTTACTA | 0.0988 |
| ACTAACGA | 0.00448 |
| AGGGCCCT | 0.432 |
| GGGCCCAA | 0.244 |
| AGATCTAT | -0.0448 |
| GGCAACTA | 0.194 |
| TAACACTA | 0.248 |
| TATGTTAA | -0.127 |
| CGACCCTA | 0.109 |
| AACTACTA | 0.296 |
| ACGGAAAA | 0.0488 |
| AGGACAGA | 0.0623 |
| ACCGCAAG | 0.00329 |
| CTTGCAAC | 0.124 |
| ACAGGGTC | 0.402 |
| AACTGCAG | -0.0636 |
| ACAGAGGC | -0.172 |
| GGGCTTCA | -0.103 |
| CTCTATAC | -0.0911 |
| TCATGCAA | 0.192 |

| Sequence | PBM E-score |
| --- | --- |
| AGTCAGGA | 0.0134 |
| AAAACGCC | 0.0808 |
| ACCCCCTA | -0.391 |
| AATCAACA | 0.239 |
| TGCGCGCA | 0.211 |
| CACCTCTC | -0.0403 |
| ACAGTTTA | -0.0808 |
| AGAAACAA | 0.258 |
| AAATGAAC | 0.0486 |
| GATCCAAC | -0.0228 |
| AAGGGTCT | 0.273 |
| ATCGTGCC | -0.145 |
| CGTCGCGA | 0.143 |
| ACGAATTA | 0.1 |
| ATTTATCC | 0.247 |
| GGGTTTAC | -0.0342 |
| CGGCCTTA | 0.0601 |
| ATATGGAC | 0.0806 |
| AGAAACAC | 0.0617 |
| ACAACATC | -0.042 |
| ACGAAGAC | -0.135 |
| AAATCCAT | 0.266 |
| ACCTCCCG | -0.177 |
| AACGCGCT | 0.123 |
| AAGGTCCG | -0.0532 |

| Sequence | PBM E-score |
| --- | --- |
| ACATAAAC | 0.0128 |
| CAAGGGAC | 0.261 |
| CCCGCAAG | -0.15 |
| ACACTACA | 0.108 |
| TTATATAA | 0.192 |
| TGCCAACA | 0.0266 |
| GTTAGTTA | 0.0784 |
| CCCGCGGA | 0.204 |
| AAGGGAGC | -0.187 |
| GTACGCAA | -0.131 |
| CGTCGAAA | 0.075 |
| TAACTCGA | 0.294 |
| ACACGTCC | -0.254 |
| CCGCGCCA | -0.00589 |
| AGGGTTCA | 0.281 |
| TAATTATA | 0.319 |
| ACAGCTTC | -0.102 |
| ACAACATA | 0.268 |
| TCACTGCA | 0.167 |
| ACTCGAGG | 0.162 |
| ATTTGTTA | 0.113 |
| GGATAAAC | 0.133 |
| AATAAGAT | 0.0228 |
| GCAGGGGA | -0.192 |
| AGCTAGCT | 0.244 |

| Sequence | PBM E-score |
| --- | --- |
| CTAGGGTC | 0.188 |
| TCAAAGAA | -0.123 |
| AGGTACTA | 0.0762 |
| CTTAGTTA | 0.0769 |
| AAAACGGC | 0.112 |
| ACTCCCGG | -0.0764 |
| ACCGCATA | 0.0956 |
| CAGTATGA | 0.178 |
| AGAGTTAG | -0.0429 |
| ATAGGGAC | 0.139 |
| TATATCGA | 0.278 |
| GATATACA | 0.0803 |
| ACTGCTCT | 0.00123 |
| ATTTGTTC | 0.272 |
| AATCATAC | 0.116 |
| CACGCGGA | 0.234 |
| AGATTCCG | 0.101 |
| CCACGGAA | 0.00928 |
| TCGTTGAA | -0.0977 |
| ACTGTGGA | -0.109 |
| CATCCAAA | -0.00312 |
| ATGAAGTG | 0.235 |
| ATCATAAG | -0.085 |
| ACCTTAGG | -0.191 |
| AGCTATAC | -0.101 |

| Sequence | PBM E-score |
| --- | --- |
| AATTGAGT | 0.245 |
| CAGCCAGC | -0.115 |
| GTCACGTA | -0.249 |
| ATATTAAC | 0.176 |
| TGACGTCA | 0.279 |
| AAAATATA | 0.00189 |
| CCATGCCC | -0.111 |
| CAGAGCTG | -0.0821 |
| CATGGGGA | 0.135 |
| AATACAAT | 0.106 |
| TATATATA | 0.269 |
| GAGATACA | 0.296 |
| CGCAAGGC | 0.203 |
| ACAAGCGC | 0.0708 |
| AGAGCTGA | 0.00384 |
| CGAGTTTA | 0.0171 |
| ACCCTAGC | 0.0587 |
| ATTTAGTA | 0.274 |
| ATCCGAAG | -0.0314 |
| AGCGATCC | -0.129 |
| CAGTGAAA | 0.0943 |
| CGGGCCCA | -0.128 |
| AGCTATCC | -0.208 |
| AGCCGAAG | -0.104 |
| CATGCAAG | 0.088 |

| Sequence | PBM E-score |
| --- | --- |
| ATTGCAAA | 0.127 |
| AAGATAGC | 0.0443 |
| ATTTCGCA | 0.274 |
| GACCCTCC | 0.16 |
| ATCCCTTA | 0.0558 |
| CAGCTGGA | 0.123 |
| AGGGTGCA | 0.256 |
| AGTATATC | 0.107 |
| ATGACAAG | 0.142 |
| ATTTACTG | 0.107 |
| TGGAACAA | 0.155 |
| GTTCGAAC | 0.233 |
| AACGGCGA | 0.303 |
| CGGGTCCC | -0.125 |
| AATATTCG | 0.177 |
| GCAACCTA | 0.0294 |
| AATTAGTC | 0.107 |
| AAATCGCA | 0.158 |
| AGTGACTA | -0.133 |
| CGCGAACA | 0.264 |
| ATAATCGC | -0.0299 |
| GACAGCGA | -0.131 |
| ATCGCGAC | 0.0998 |
| TCAGGGAA | 0.0408 |
| GACAGACA | 0.248 |

| Sequence | PBM E-score |
| --- | --- |
| AGCTCTGA | -0.199 |
| AGTCGACC | -0.0853 |
| GAGTTTCA | 0.00699 |
| AGCGCACT | -0.0126 |
| ACCCGCGA | 0.174 |
| ACCGCGGG | 0.171 |
| GGGAGGAC | 0.0465 |
| CAACCGCA | 0.0352 |
| CAACGGTG | -0.187 |
| CCTTGCAG | -0.0165 |
| GCATATCA | 0.256 |
| AGGCATAT | -0.0234 |
| GATATTAA | 0.147 |
| AATCATAG | 0.235 |
| TACCTGAA | 0.0117 |
| AATATTAA | 0.295 |
| GAAAGAAA | 0.281 |
| AATTAATG | 0.182 |
| CGGGCTAG | -0.0659 |
| AAGACCCA | -0.181 |
| GGCTAGCC | -0.297 |
| GCGACCAC | -0.0633 |
| GCGTCGTA | 0.0775 |
